Cdc42 wt – changes GTP binding to wildtype human Cdc42; P60953; GST-Cdc42 beads, Bodipy-GTP binding, flow cytometry; actives lie on both sides; percent activity (GTP binding), % at 10 µM; 190,000 compounds, 0.2% hits; AID 761;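 active = percent activity GTP binding at least 20 points away from the 100% baseline, either down as inhibitor or up as activator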;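 also: median bead fluorescence of bound Bodipy-FL-GTP at 100 nM; 0% = excess unlabeled GTP control and 100% = no compound control; below 100% means less GTP binding so inhibitor and above means activator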
Target sequence (P60953 whole entry, looked up): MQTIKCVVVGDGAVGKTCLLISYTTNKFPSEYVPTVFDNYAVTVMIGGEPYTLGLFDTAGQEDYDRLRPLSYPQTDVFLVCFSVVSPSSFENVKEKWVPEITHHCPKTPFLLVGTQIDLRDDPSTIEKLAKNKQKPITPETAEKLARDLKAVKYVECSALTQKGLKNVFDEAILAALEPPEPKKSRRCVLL
Rac1 act GTP bind – human Rac1 activated mutant GTP binding change | 190,000 compounds, 0.11% hits | P63000 | percent activity (GTP binding), % at 10 µM | GST-Rac1 activated beads, fluorescent GTP binding, flow cytometry; actives lie on both sides; 100% means binding = to untreated wells;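 active = GTP binding at least 20 percentage points away from the 100% baseline, in either direction, so actives lie on both sides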
HRas wt GTP bind – changes GTP binding to wildtype human HRas. P01112. GST-Ras wt beads, Bodipy-FL-GTP binding, flow cytometry; actives lie on both sides. GTP binding activity, % at 10 µM. 190,000 compounds, 0.14% hits;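 active = GTP binding activity at least 20% away from the 100% baseline, either lowered as inhibitor or raised as activator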;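 also: 0% = unlabeled GTP competition control and 100% = no-compound control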
Target sequence (P01112 whole entry, looked up): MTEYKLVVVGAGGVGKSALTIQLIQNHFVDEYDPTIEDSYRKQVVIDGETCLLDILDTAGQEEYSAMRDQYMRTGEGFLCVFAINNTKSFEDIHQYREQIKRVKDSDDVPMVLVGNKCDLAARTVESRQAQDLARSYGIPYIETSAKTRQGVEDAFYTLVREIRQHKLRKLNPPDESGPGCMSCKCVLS
Rab2 wt GTP – changes GTP binding to wildtype dog Rab2A, up or down; GST-Rab2 wt beads, Bodipy-GTP binding, flow cytometry; GTP binding activity, % at 10 µM; 190,000 compounds, 0.19% hits;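 active = GTP binding activity at least 20 points away from 100%, either lowered or raised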;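 also: 0% = beads with excess unlabeled GTP and 100% = no-compound control corrected for plate trend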
Rac1 wt GTP bind – modulators of human Rac1 wildtype GTP binding. GST-Rac1 beads, fluorescent GTP binding, flow cytometry; actives lie on both sides; 0 = cold GTP competed, 100 = untreated. GTP binding activity (% of control), % at 10 µM. 190,000 compounds, 0.27% hits. AID 757;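 active = GTP binding activity at least 20 points away from the 100% control level, either lower or higher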
Rab7 wt modul – modulators of GTP binding to dog Rab7 wildtype GTPase. GST-Rab7 beads, fluorescent GTP binding, flow cytometry; actives lie on both sides; untreated = 100%, excess cold GTP = 0%. GTP binding activity (percent of control), % at 10 µM. 190,000 compounds, 0.055% hits;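 active = fluorescent GTP binding to Rab7 beads changed by at least 20 points from the 100% baseline, either direction, mostly lower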;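 also: median green fluorescence of bound Bodipy-FL-GTP per Rab7 bead population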
* = called active by the depositor; [ ] = remark or other dose. The list is not random: actives were taken first. Their share in the collection is about 0.37%.

SMILES | Cdc42 wt | Rac1 act GTP bind | HRas wt GTP bind | Rab2 wt GTP | Rac1 wt GTP bind | Rab7 wt modul
Cc1cccc(CSc2ncccc2C(=O)O)c1 | 149*[activator] | 134*[activator] | 129*[activator] | 132*[activator] | 161*[activator] | 120*[activator]
Cc1[nH]c(=S)c(C#N)c(-c2ccco2)c1C(=O)N(C)C | 96 | 96 | 98 | 97 | 99 | 95
Cc1cccc(/C=N/N(CCO)C2=NS(=O)(=O)c3ccccc32)c1 | 82 | 84 | 80 | 81 | 68* | 92
COC(=O)/C=C/C(=O)Nc1cccnc1 | 101 | 99 | 99 | 101 | 103 | 96
CSc1ccc(/C=C/C(=O)NC(=O)c2ccccc2O)cc1 | 92 | 92 | 96 | 95 | 94 | 102
O=[N+]([O-])c1cc(Br)c(O)c(C=Nc2ccc(N3CCOCC3)cc2)c1 | 79* | 84 | 88 | 87 | 84 | 97
COc1ccc(C(=O)Cn2c(C(=O)/C=C/c3ccccc3)nc3ccccc32)cc1 | 100 | 97 | 99 | 99 | 101 | 101
CCCc1cc(=O)[nH]c(SCC(=O)Nc2ccc(Br)cc2Br)n1 | 97 | 96 | 97 | 100 | 97 | 102
CCCCCCCC(=O)NNC(=O)Cc1ccccc1 | 97 | 95 | 95 | 96 | 93 | 94
COc1ccc(-c2nn3c(-c4ccco4)nnc3s2)cc1OC | 68* | 82 | 68* | 71* | 70* | 88
O=C(CCN1CCCC1Cc1ccccc1)c1ccc2c(c1)OCCO2 (stereo unspecified) | 76* | 83 | 85 | 84 | 84 | 90
COCCOC(=O)c1c(C)oc2ccc(OC(=O)c3ccc4c(c3)OCO4)cc12 | 77* | 73* | 83 | 76* | 75* | 79*
CCOC(=O)N1CCN(C(=O)CSc2ccc3nnc(CCNC(=O)c4ccc(OC)cc4)n3n2)CC1 | 99 | 98 | 98 | 96 | 101 | 92
COc1ccc2nc3ccccc3nc2c1NC(=O)c1ccc(Cl)cc1Cl | 105 | 100 | 102 | 102 | 104 | 105
CCn1cc(C=C2C(=O)c3ccccc3C2=O)c2ccccc21 | 78* | 81 | 77* | 81 | 74* | 83
CC1CC(C)(C)NC(=S)N1CCCC(=O)Nc1ccc(F)cc1 (stereo unspecified) | 97 | 95 | 97 | 94 | 100 | 96
O=C(Nc1cccc2ccccc12)c1cnccn1 | 73* | 77* | 71* | 67* | 90 | 75*
Cc1ccccc1C(=O)Nc1ccc2c(C#N)c3nc4ccccc4nc3n2c1 | 88 | 88 | 80 | 76* | 76* | 89
Cc1c(CCC(=O)O)c(=O)oc2cc3occ(-c4ccc(F)cc4)c3cc12 | 80 | 83 | 83 | 81 | 68* | 86
COc1ccccc1CC(=O)NCCc1ccc(S(N)(=O)=O)cc1 | 108 | 102 | 103 | 103 | 111 | 100
COCCNC(=O)c1cnn2c(C(F)F)cc(-c3ccccc3)nc12 | 83 | 88 | 90 | 87 | 79* | 98
Cc1ccc(NC(=S)NNC(=O)c2c(Cl)c(C)nn2C)cc1 | 100 | 97 | 99 | 99 | 100 | 96
COc1ccc(-c2nn3c(-c4ccccn4)nnc3s2)cc1OC | 82 | 89 | 80 | 79* | 74* | 86
O=C(Nc1cnn(C23CC4CC(CC(C4)C2)C3)c1)c1cnn2cccnc12 | 129*[activator] | 117 | 123*[activator] | 121*[activator] | 138*[activator] | 117
CC(Nc1ccc2c(c1)OCCO2)C(=O)N1c2ccccc2CC1C (stereo unspecified) | 99 | 97 | 102 | 104 | 100 | 103
CCn1cc(CNC(=S)Nc2cccc(Cl)c2C)cn1 | 100 | 96 | 100 | 102 | 101 | 107
Nc1nn2c(-c3ccccc3)cc(=O)[nH]c2c1N=Nc1ccc(Br)cc1 | 75* | 76* | 82 | 75* | 76* | 85

Compound activity (PubChem)
